# Eya2 inh: blocks the phosphatase activity of human Eya2. O00167. recombinant Eya2, OMFP fluorescence dephosphorylation (OMFP is methylfluorescein phosphate). Potency, µM (titrated, usually from 76.9 µM), actives largely listed as inhibitors. actives 0.006% (n = 330,000)
#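 Eya2 protein (added as 0.2 uM solution) was preincubated with compound for 10 min at ambient temperature in 50 mM HEPES pH 7.5, 50 mM NaCl, 5 uM MgCl2, 0.05% BSA, 1 mM DTT. OMFP (added at 50 uM) then reacted 10 min; fluorescence read at 485/525 nm.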
# TrxR1 substrate: substrates of rat thioredoxin reductase 1; O89049; purified TrxR1 substrate turnover, NADPH consumption readout; Potency, µM (series often up to 114 µM); actives 0.01% (n = 390,000); further: nearly all actives have a fitted effect of over 50% in size
#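 Rat TrxR1, dispensed at 90 nM, was prereduced with 400 uM NADPH (final) for 5 min at ~22 deg C, then incubated with compound 15 min before 400 uM selenite. A first-read NADPH fluorescence drop versus no-compound background flagged substrates.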
# rTrxR1 inhibitor: blocks rat thioredoxin reductase 1 | O89049 | recombinant rTrxR1, NADPH fluorescence consumption, selenite substrate | Potency, µM (top dose mostly 114 µM), most hits filed as inhibitors | actives 1% (n = 390,000) | AID 588453; further: nearly all actives have a fitted effect of over 65% in size
#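 Rat TrxR1 (90 nM in the dispensed reagent) was pre-reduced with 400 uM NADPH for 5 min at room temperature, then incubated with compound for 15 min. After 400 uM selenite was added, NADPH fluorescence (Ex 340/Em 450 nm) was followed for 8 min.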
# USP2a block: USP2a (human) protease inhibition; USP2 core, Ub-CHOP2 coupled fluorogenic reporter, 485/531; Potency, µM (doses to about 38.3 µM), most hits filed as inhibitors; actives 0.01% (n = 330,000)
# Target sequence (O75604 whole entry, looked up): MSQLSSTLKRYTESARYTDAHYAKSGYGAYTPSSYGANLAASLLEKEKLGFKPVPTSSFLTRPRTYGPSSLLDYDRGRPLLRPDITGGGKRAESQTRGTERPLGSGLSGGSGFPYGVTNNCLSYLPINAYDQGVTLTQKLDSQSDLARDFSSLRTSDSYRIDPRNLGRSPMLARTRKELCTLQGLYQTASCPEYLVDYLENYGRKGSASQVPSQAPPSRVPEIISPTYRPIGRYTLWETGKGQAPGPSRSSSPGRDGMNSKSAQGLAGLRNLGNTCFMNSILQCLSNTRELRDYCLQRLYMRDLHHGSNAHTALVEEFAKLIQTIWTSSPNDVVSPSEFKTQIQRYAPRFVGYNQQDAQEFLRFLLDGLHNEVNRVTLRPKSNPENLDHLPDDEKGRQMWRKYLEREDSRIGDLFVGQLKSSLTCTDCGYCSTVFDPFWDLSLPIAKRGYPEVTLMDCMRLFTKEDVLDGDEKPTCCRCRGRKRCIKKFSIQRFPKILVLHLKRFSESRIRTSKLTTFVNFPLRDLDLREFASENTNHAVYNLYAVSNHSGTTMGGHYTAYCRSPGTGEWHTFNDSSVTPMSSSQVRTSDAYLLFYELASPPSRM
#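 Deubiquitinase activity read as fluorescence (485/531 nm) after Ub-CHOP2 cleavage activates the enterokinase reporter on its substrate; USP2 core 10nM, Ub-CHOP2 and substrate 25nM each, 30min compound preincubation then 60min RT; data normalized to NEM, curves fitted.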
# GALK inh: inhibitors of human galactokinase; AID 1868; P51570; actives 0.007% (n = 270,000); Purified GALK, Kinase-Glo residual ATP luminescence; Potency, µM (doses to about 57.5 µM), actives largely listed as inhibitors
#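 GALK at 5 nM final was combined with compound, 35 uM ATP and 100 uM galactose in HEPES pH8.0 with MgCl2 and DTT. The reaction ran one hour at room temperature before luminescent ATP detection.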
# RGS4 inhibitor: inhibitors of human regulator of G protein signaling 4. P49798. Transcreener GDP fluorescence polarization, RGS4-accelerated GTP hydrolysis. Potency, µM (top dose mostly 114 µM), usual class: inhibitors. actives 0.039% (n = 390,000); further: nearly all actives have a fitted effect of over 75% in size
#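 MLSMR compounds (23 nl, pin-transferred) preincubated 10 min at room temperature with a 500nM (2x) first reagent, then RGS4 at 900nM (2x) plus Transcreener GDP mix added; fluorescence polarization (620/688 nm) read before and after 90 min at 30 °C.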
# A number is an active result; 0 = inactive; ? = inconclusive; - = no result shown; [ ] = another dose, or the depositor's remark. The list is not random: actives were taken first. Their share in the collection is about 1%. The call rests on the fitted dose curve; in most records, active means well fitted curve in the direction sought with a large enough effect; inconclusive means small, poorly fitted or top-dose-only effect, or another doubt; inactive means no such curve, though single readings can be large; an effect the other way counts as inactive or inconclusive.
SMILES,Eya2 inh,TrxR1 substrate,rTrxR1 inhibitor,USP2a block,GALK inh,RGS4 inhibitor
CCN1C(=O)/C(=C/c2ccc(C)o2)N(C)C1=S,0,0,32µM,0,0,?
CNc1ccc(Br)cc(C(=O)/C=C/c2ccc(OC)cc2OC)c1=O,0,0,14µM,0,0,?
C=C1C(=O)C23C(O)C1CCC2C12CCCC(C)(COC(C)=O)C1C(O)C3(O)OC2 (stereo not drawn),-,0,7.08µM,-,-,?
Cc1ccc(/C=C/C(=O)Nc2cc(=O)n(C)c(=O)n2C)o1,0,0,7.94µM,0,0,0
Cc1cc(=O)n2c(C(=O)Nc3ccc(C(=O)OC(C)C)cc3)c(C(=O)Nc3ccccc3)sc2n1,0,0,50.1µM,0,0,0
O=C(CN(C1CCCCC1)S(=O)(=O)c1ccccc1)NCc1ccco1,0,0,28µM,0,0,0
Cc1cc(C=O)cc(C)c1[N+](=O)[O-],-,0,0,-,-,-
O=C1N/C(=C/c2ccc(N3CCOCC3)o2)C(=O)N1c1cccc(Cl)c1,0,0,3.2µM,0,0,0[11.4 µM]
CCc1nnc(NS(=O)(=O)c2ccc(NC(=S)NC(=O)c3ccc(OC)cc3)cc2)s1,0,0,11.2µM,0,0,?
CS(=O)(=O)Nc1ccc(C2=NN(S(C)(=O)=O)C(c3ccccc3)C2)cc1 (stereo not drawn),0,0,79µM,0,0,0
Cc1c(CCCl)c(Cl)n2c(nc3ccccc32)c1C#N,-,0,2.2µM,-,-,0
COCc1ccc(C(=O)N2CCCC(CNC(=O)c3ccc(F)cc3)C2)o1 (stereo not drawn),0,0,35.5µM,0,0,0
CN(C)c1ccc(/C=C/c2ccnc3cc(Cl)cc(Cl)c23)cc1,-,0,0[0.0914 µM],-,-,-
S=C(c1ccc(-c2ccc(Br)cc2)o1)N1CCOCC1,0,0,0,0,0,0
CCN(CC)c1ccc(N=Cc2ccccc2[N+](=O)[O-])cc1,0,0,71µM,0,-,0
Cc1nc(N2CCN(C(=O)c3ccco3)CC2)c(C#N)c2c1CCCC2,0,0,0,0,0,0
Nc1cc(C(F)(F)F)ccc1C(=O)O,0,-,-,0,0,-
CC(C)c1ccc(Cn2cnc3c(cnn3C(C)(C)C)c2=O)cc1,-,0,0,-,-,-
CC(=O)N1CCCc2ccc(NC(=O)c3ccc(C(F)(F)F)cc3)cc21,-,0,0,-,-,0
CC1=C(C(=O)Nc2ccccc2C)C(c2ccccn2)n2nc(SCc3ccccc3F)nc2N1 (stereo not drawn),-,0,0[2.29 µM],-,-,0
CC(=O)Nc1ccc2nc(-c3ccc(Br)o3)[nH]c2c1,0,0,11µM,0,0,?
COc1cc(/C=C(/C(=O)c2cccs2)c2nc3ccccc3[nH]2)ccc1O,0,0,14µM,?,0,0
Cc1ccc(S(=O)(=O)NNC(=O)c2ccc(C(=O)N(c3ccccc3)c3ccccc3)cc2)cc1,-,0,0,-,-,-
CCN(CC)c1ccc(-c2nnc(SCC(=O)NCc3ccco3)n2CC)cc1,-,0,0,-,-,-
Cc1c(C)c2c(OCC(=O)NCc3ccccn3)cc3c(c2oc1=O)CCC(C)(C)O3,0,0,89µM,0,-,0
SMILES,Eya2 inh,TrxR1 substrate,rTrxR1 inhibitor,USP2a block,GALK inh,RGS4 inhibitor
CCOC(=O)/C=C1\CN(CCC(C)C)S(=O)(=O)c2ccccc21,0,0,0,0,-,0
CCOC(=O)c1ccc(-n2c(CN3CCC(O)CC3)nc3ccc([N+](=O)[O-])cc3c2=O)cc1,0,0,50.1µM,0,0,0
Cc1ccccc1/C=N/N1C(=O)CSC1=S,0,0,35.5µM,0,0,0
CC(=O)Nc1c(O)cc(Br)c2nonc12,-,0,0,-,-,0
CC(=O)OCCCNc1cc(Sc2nc3ccccc3s2)c2nonc2c1[N+](=O)[O-],0,0,0.32µM,0,0,0
COc1cc(/C=C/C(=O)O)ccc1O,-,0,0,-,-,0
CC1=CC(=O)C(C(C)C)=C/C1=N/OC(=O)c1cccc([N+](=O)[O-])c1,0,0,12.6µM,0,0,0
O=C(NC(=S)Nc1ccc(S(=O)(=O)Nc2nccs2)cc1)c1ccc(F)cc1,0,0,22.4µM,0,-,0
COc1ccccc1CCNC(=O)Cc1c(C)c2cc(Cl)c(O)cc2oc1=O,-,0,79µM,-,-,0
Cc1cccc(C(=O)NC(=S)Nc2ccc(S(=O)(=O)N3CCN(C)CC3)cc2)c1,0,0,?,0,0,0
CC(=O)Nc1ccc(C(=O)Nc2nc(-c3cccnc3)cs2)cc1,0,0,0,0,0,?
Cc1ccc(C2=NN(C(=O)CCl)C(c3cccs3)C2)o1 (stereo not drawn),0,0,10µM,0,0,0
COc1ccc(-c2nc3ccc(NC(=O)CO)cc3c(=O)n2Cc2cccc(Cl)c2)cc1COc1ccc(NC(C)=O)cc1,-,0,?,-,-,0
NC(=S)N=Nc1ccc(NN=C(N)N)cc1,0,0,20µM,0,-,?
O=c1c2c3nc4ccccc4nc3n(Cc3ccccc3)c2ncn1Cc1ccco1,0,0,17.8µM,?,0,0
CC[N+](CC)(CC)c1ccc(/C=C/c2ccc3ccccc3n2)cc1,-,0,0,-,-,-
CC1(C)S[C@@H]2C(C(=O)O)NC(=O)N2C1C(=O)O (stereo partly drawn),-,0,0,-,-,-
COC(=O)c1ccc(N2C(=O)CC(Sc3n[nH]c(C)n3)C2=O)cc1 (stereo not drawn),0,0,13µM,0,0,0[11.4 µM]
Clc1cccc(Cl)c1C1Nc2cccc3cccc(c23)N1,0,0,0,0,0,?
CC(C)(C)n1ncc2c(=O)n(Cc3ccc(SC(=O)O)cc3Cl)cnc21,-,0,0,-,-,-
CC/C(=C\c1ccc(C(=O)OC)cc1)c1cc(OC)cc2oc3ccccc3c12,-,0,0,-,-,-
COc1cc2nc(N3CCN(c4cc(C)ccc4C)CC3)nc(N)c2cc1OC,0,0,0,0,0,0
Cc1nn(-c2ccccc2)c2nc(C3CC3)cc(C(=O)Nc3cccc(F)c3)c12,-,0,0,-,-,0
O=C(CCCN1C(=O)/C(=C\c2cccs2)SC1=S)Nc1ccc(C(=O)O)cc1,0,79µM,0,0,0,0
CSc1nc(-c2ccco2)nn1C(=O)c1ccccc1,0,0,20µM,0,0,0
CCCCCC(=O)NNC1CC(=O)N(c2cccc(OCC)c2)C1=O (stereo not drawn),0,0[11.4 µM],0[11.4 µM],0,0,0
